Growth inhibition, inhibition and outcome data for 20 molecules are collected here from PubChem BioAssay.

Values without a mark were called inactive. For some of these results: Potency and affinity values are given separately. Active and inactive are the calls of the source. Unless noted, no rule for the calls is given here.

Experiment [1] can be described thus: antimalarial activity against Dd2 strain (AID 2302;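 active = growth inhibition above 50% at the single 2 µM test dose, taken to imply half-maximal potency below 2 µM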;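 also: 0% = DMSO untreated growth and 100% = chloroquine plus artemisinin killed control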). The note with it: P. falciparum Dd2 in RBCs, LDH growth readout, 72 h; at 2 µM; active compounds read high.
Experiment [2] is described as follows: human hepatoma cell viability loss – ATP luminescence, cytotoxicity control for P. falciparum antimalarial project, primary screen (AID 2303;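 active = inhibition above 50%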;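 also: 0% = DMSO wells and 100% = digitonin-killed cells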). The note with it: HepG2 viability, 24-48 h, at 10 µM, active compounds read high.
The target in experiment [3] is L-lactate dehydrogenase (Plasmodium falciparum (isolate CDC / Honduras)) (UniProt Q27743). Kind of experiment: PfLDH activity inhibition – cell lysate, 3D7 strain, counter-screen for P. falciparum growth inhibition project (AID 2304).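 Also: 0% = vehicle and 100% = reference inhibitor.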 The note with it: P. falciparum 3D7 crude extract, LDH APAD/NBT absorbance; at 2 µM; active compounds read high. In general terms: The purpose of a counterscreen is to sort out artefacts and off-target activity.

Experiment [4] in a line: inhibition of 3D7 malaria parasite growth – strain 3D7 (AID 2306).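 Also: 0% = DMSO wells and 100% = chloroquine plus artemisinin control wells.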 The note with it: P. falciparum 3D7 erythrocytic growth, LDH absorbance, 72 h; at 2 µM; active compounds read high.
Experiment [5] has as its target Calcium-dependent protein kinase 1 (Plasmodium falciparum (isolate 3D7)) (UniProt P62344). The experiment in a line: PfCDPK1 kinase inhibitors, biochemical, TCAMS library (AID 1159585; cut-off not given, nearly all actives have IC50 up to about 0.98 µM;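 also: inhibitors leave more ATP so luminescence rises with inhibition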). As to conditions: recombinant PfCDPK1, Kinase-Glo ATP depletion luminescence. (Kinase-Glo reads ATP consumption through a luciferase reaction.)
The target of experiment [6] is Plasmodium falciparum protein kinase 6 (PK6, PF3D7_1337100) (UniProt Q8IDW1). The experiment in a line: PfPK6 kinase inhibitors, biochemical, TCAMS library (AID 1159586). The note with it: recombinant PfPK6, Kinase-Glo ATP depletion luminescence.
The target in experiment [7] is Protein kinase 7 (PK7), Plasmodium falciparum 3D7 (PF3D7_0213400) (UniProt Q7YTF7). The experiment in a line: inhibition of Plasmodium PK7 catalytic activity – biochemical, TCAMS antimalarial set, Kinase-Glo luminescence (AID 1159587). The note with it: recombinant PfPK7, Kinase-Glo ATP depletion luminescence.
Experiment [8] concerns the target Calcium-dependent protein kinase 4 (Plasmodium falciparum (isolate 3D7)) (UniProt Q8IBS5). Kind of experiment: PfCDPK4 kinase inhibitors, biochemical, TCAMS library (AID 1159588; cut-off not given, nearly all actives have IC50 up to about 0.91 µM). As to conditions: recombinant PfCDPK4, Kinase-Glo ATP depletion luminescence.

L-lactate dehydrogenase (Plasmodium falciparum (isolate CDC / Honduras)), sequence (Q27743 whole entry, looked up): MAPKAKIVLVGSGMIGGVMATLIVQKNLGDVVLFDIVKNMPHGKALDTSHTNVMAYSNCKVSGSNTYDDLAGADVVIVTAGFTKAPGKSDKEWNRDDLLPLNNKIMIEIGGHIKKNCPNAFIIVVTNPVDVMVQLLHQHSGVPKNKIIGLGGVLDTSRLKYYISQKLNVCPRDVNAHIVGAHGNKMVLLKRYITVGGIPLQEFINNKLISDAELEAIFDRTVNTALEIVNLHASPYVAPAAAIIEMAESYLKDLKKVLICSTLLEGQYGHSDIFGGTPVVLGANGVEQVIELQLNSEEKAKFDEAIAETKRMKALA
Plasmodium falciparum protein kinase 6 (PK6, PF3D7_1337100), sequence (Q8IDW1 1-305): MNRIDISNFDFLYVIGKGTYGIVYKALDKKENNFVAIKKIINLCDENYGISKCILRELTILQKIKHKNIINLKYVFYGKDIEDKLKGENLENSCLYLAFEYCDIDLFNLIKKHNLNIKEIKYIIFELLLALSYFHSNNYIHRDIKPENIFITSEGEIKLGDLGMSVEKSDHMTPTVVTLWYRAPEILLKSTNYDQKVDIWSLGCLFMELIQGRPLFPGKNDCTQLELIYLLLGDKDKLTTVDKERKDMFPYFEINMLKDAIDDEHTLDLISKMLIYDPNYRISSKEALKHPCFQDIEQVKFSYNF
Protein kinase 7 (PK7), Plasmodium falciparum 3D7 (PF3D7_0213400), sequence (Q7YTF7 1-343): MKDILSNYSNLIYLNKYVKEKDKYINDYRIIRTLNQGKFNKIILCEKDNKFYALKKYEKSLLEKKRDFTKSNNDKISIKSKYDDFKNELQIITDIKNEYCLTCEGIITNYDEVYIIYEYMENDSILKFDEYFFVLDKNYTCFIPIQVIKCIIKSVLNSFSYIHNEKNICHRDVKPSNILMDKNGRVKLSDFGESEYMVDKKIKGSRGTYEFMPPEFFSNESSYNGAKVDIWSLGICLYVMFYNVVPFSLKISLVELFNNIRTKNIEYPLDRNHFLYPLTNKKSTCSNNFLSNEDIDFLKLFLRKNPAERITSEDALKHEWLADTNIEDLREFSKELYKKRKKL
Calcium-dependent protein kinase 1 (Plasmodium falciparum (isolate 3D7)), sequence (P62344 whole entry, looked up): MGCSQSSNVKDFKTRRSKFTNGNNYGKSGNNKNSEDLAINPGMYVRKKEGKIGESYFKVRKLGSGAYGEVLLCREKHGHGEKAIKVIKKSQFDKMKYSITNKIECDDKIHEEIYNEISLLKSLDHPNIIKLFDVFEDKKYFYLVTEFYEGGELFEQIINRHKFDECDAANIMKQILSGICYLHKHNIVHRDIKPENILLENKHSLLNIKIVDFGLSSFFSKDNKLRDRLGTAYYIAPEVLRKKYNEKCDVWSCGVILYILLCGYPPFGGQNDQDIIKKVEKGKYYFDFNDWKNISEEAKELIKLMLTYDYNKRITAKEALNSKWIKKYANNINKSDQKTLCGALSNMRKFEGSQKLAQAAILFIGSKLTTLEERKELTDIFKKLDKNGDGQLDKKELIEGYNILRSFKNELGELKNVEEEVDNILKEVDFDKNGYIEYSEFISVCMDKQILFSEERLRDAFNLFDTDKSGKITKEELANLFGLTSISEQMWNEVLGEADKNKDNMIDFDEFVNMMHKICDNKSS
Calcium-dependent protein kinase 4 (Plasmodium falciparum (isolate 3D7)), sequence (Q8IBS5 whole entry, looked up): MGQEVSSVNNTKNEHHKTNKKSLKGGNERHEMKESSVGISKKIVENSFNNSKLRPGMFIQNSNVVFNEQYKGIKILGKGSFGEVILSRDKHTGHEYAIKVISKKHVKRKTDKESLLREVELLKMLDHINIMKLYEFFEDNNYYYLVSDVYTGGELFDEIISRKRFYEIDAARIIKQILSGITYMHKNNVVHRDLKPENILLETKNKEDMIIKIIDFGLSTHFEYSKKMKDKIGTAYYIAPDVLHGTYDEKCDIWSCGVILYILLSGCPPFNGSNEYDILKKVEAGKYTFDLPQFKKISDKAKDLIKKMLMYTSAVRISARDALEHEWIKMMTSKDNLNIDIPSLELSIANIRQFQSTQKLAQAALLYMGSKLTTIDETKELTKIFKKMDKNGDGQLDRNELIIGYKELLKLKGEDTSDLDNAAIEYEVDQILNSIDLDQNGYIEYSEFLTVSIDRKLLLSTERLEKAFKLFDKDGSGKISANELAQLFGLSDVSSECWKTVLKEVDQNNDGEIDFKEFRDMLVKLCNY

For the molecule `Cc1nc2ccc3nc(NC(=O)c4ccno4)sc3c2s1`, the figures for the growth inhibition in experiment [1] and in experiment [4] were 97% (active) and 99% (active), respectively. In addition, the results for the inhibition in experiment [2] and in experiment [3] were 6% and 1%, respectively. Besides, the outcome in experiment [5], in experiment [6], in experiment [7] and in experiment [8] was inactive.
Take `COc1ccc2nc3cc(Cl)ccc3c(NCCCCNc3c4ccc(Cl)cc4nc4ccc(OC)cc34)c2c1`: the growth inhibition in experiment [1] and in experiment [4] was 99% (active) throughout. For the same molecule, the inhibition (in general, the relative decrease from the control value, in per cent) is 20% in experiment [2] and 6% in experiment [3]. Also, the result in experiment [5], in experiment [6], in experiment [7] and in experiment [8] was inactive.
On to `Cc1cccc(C(=O)NC(NC(=S)Nc2cc(Cl)ccc2Cl)C(Cl)(Cl)Cl)c1` (stereo not given), for which the growth inhibition was 61% (active) in experiment [1] and 94% (active) in experiment [4]. Further, the results for the inhibition in experiment [2] and in experiment [3] were -8% and 1%, respectively. Also, the outcome in experiment [5], in experiment [6], in experiment [7] and in experiment [8] was inactive.
`Cc1cccc2[nH]c(-c3cccc(-c4cccc(CN5CCN(c6ccc(C#N)cn6)CC5)c4)c3)nc12`: the growth inhibition is 34% in experiment [1] and 94% (active) in experiment [4]. The inhibition was 11% in experiment [2] and -5% in experiment [3]. Further, the outcome in experiment [5], in experiment [6], in experiment [7] and in experiment [8] was inactive.
Regarding `NC(=NCc1ccccc1)Nc1cccc(Cc2ccccc2)n1`, the growth inhibition in experiment [1] is 52% (active); in experiment [4] it was 85% (active). In addition, the inhibition in experiment [2] was 57% (active); in experiment [3], 0%. The outcome in experiment [5], in experiment [6], in experiment [7] and in experiment [8] was inactive.
For the molecule `CCCOC(=O)c1ccc(OCCCON2C(N)=NC(N)=NC2(C)C)cc1`, the figures for the growth inhibition in experiment [1] and in experiment [4] were 97% (active) and 95% (active), respectively. The inhibition was 61% (active) in experiment [2] and 6% in experiment [3]. Besides, the result in experiment [5], in experiment [6], in experiment [7] and in experiment [8] was inactive.
`O=C(Nc1ccc(-c2cccc(-c3nc4ccccc4[nH]3)c2)cc1)c1cnn2cccnc12`: the growth inhibition in experiment [1] was 36%; in experiment [4], 99% (active). Also, the inhibition in experiment [2] is 64% (active); in experiment [3] it was -1%. Further, the outcome in experiment [5], in experiment [6], in experiment [7] and in experiment [8] was inactive.
Take `COc1cc(NC(=O)/C=C/c2ccc(-c3ccccc3)cc2)ccc1OCCN(C(C)C)C(C)C`: the results for the growth inhibition in experiment [1] and in experiment [4] were 62% (active) and 94% (active), respectively. In addition, the values for the inhibition in experiment [2] and in experiment [3] were 58% (active) and -5%, respectively. Also, the outcome in experiment [5], in experiment [6], in experiment [7] and in experiment [8] was inactive.
For `O=c1cc(NCc2ccccc2NCc2ccc(Cl)c(Cl)c2)[nH]c2ccccc12`, the growth inhibition in experiment [1] is 98% (active); in experiment [4] it was 93% (active). The inhibition is 10% in experiment [2] and 3% in experiment [3]. The outcome in experiment [5], in experiment [6], in experiment [7] and in experiment [8] was inactive.
For `Cc1cccc(Cn2nc(-c3ccccc3)c(N3CCCCC3)cc2=O)c1`, the growth inhibition in experiment [1] is -2%; in experiment [4], 98% (active). In addition, the inhibition was 29% in experiment [2] and 0% in experiment [3]. In addition, the result in experiment [5], in experiment [6], in experiment [7] and in experiment [8] was inactive.
Consider `COc1cccc(NC(=O)Nc2ccc(C)c(-c3ccc(C(=O)Nc4ccncc4)cc3)c2)c1`, for which the values for the growth inhibition in experiment [1] and in experiment [4] were 64% (active) and 99% (active), respectively. Besides, the values for the inhibition in experiment [2] and in experiment [3] were 45% and 1%, respectively. The outcome in experiment [5], in experiment [6], in experiment [7] and in experiment [8] was inactive.
Turning to `O=C(NCc1ccco1)c1ccc(S(=O)(=O)c2ccc(Cl)cc2)cc1`, the growth inhibition is 95% (active) in experiment [1] and 97% (active) in experiment [4]. Also, the inhibition in experiment [2] was 6%; in experiment [3] it was -3%. Further, the result in experiment [5], in experiment [6], in experiment [7] and in experiment [8] was inactive.
`c1ccc(-c2cc(NCCCCNc3cc(-c4ccccc4)nc4ccccc34)c3ccccc3n2)cc1`: the growth inhibition in experiment [1] is 97% (active); in experiment [4], 102% (active). Besides, the values for the inhibition in experiment [2] and in experiment [3] were 70% (active) and 0%, respectively. For the same molecule, the result in experiment [5], in experiment [6], in experiment [7] and in experiment [8] was inactive.
For `COCc1cc(C)nc2sc(C(=O)Nc3cc(C(C)(C)C)ccc3O)c(N)c12`, the growth inhibition is 57% (active) in experiment [1] and 85% (active) in experiment [4]. Besides, the inhibition was -9% in experiment [2] and -2% in experiment [3]. Moreover, the result in experiment [5], in experiment [6], in experiment [7] and in experiment [8] was inactive.
Regarding `Cc1cc2nc(/N=C(\N)NC(=O)NC3CCCCC3)nc(C)c2cc1C`, the growth inhibition in experiment [1] was 98% (active); in experiment [4], 94% (active). The inhibition was 20% in experiment [2] and 2% in experiment [3]. Also, the outcome in experiment [5], in experiment [6], in experiment [7] and in experiment [8] was inactive.
On to `O=C1OC2(CN1CC1CCN(Cc3ccc(O)c(Cl)c3)CC1)c1ccccc1-c1ccccc12`, for which the results for the growth inhibition in experiment [1] and in experiment [4] were 96% (active) and 97% (active), respectively. For the same molecule, the inhibition was 32% in experiment [2] and 0% in experiment [3]. Besides, the result in experiment [5], in experiment [6], in experiment [7] and in experiment [8] was inactive.
As for `CN(C)CCn1c(N)c(-c2nc3ccccc3s2)c2nc(C#N)c(C#N)nc21`, the growth inhibition was 40% in experiment [1] and 94% (active) in experiment [4]. In addition, the inhibition in experiment [2] was 4%; in experiment [3], -7%. Also, the result in experiment [5], in experiment [6], in experiment [7] and in experiment [8] was inactive.
Regarding `CC1(CCc2ccccc2)N=C(N)N(Cc2ccccc2)C(=O)C1c1ccc(Cl)c(Cl)c1` (stereo not given), the growth inhibition is 96% (active) in experiment [1] and 97% (active) in experiment [4]. Moreover, the figures for the inhibition in experiment [2] and in experiment [3] were 100% (active) and -4%, respectively. Also, the outcome in experiment [5], in experiment [6], in experiment [7] and in experiment [8] was inactive.
In the case of `O=C(Nc1ccccc1)c1nn(CCCN2CCC(N3CCCC3)CC2)cc1-c1ccc(Cl)c(Cl)c1`, the results for the growth inhibition in experiment [1] and in experiment [4] were 98% (active) and 103% (active), respectively. The inhibition in experiment [2] is 31%; in experiment [3], -2%. Besides, the result in experiment [5], in experiment [6], in experiment [7] and in experiment [8] was inactive.
Consider `OCC1CCN(Cc2ccc(-c3ccc(-c4nc5ccc(F)cc5[nH]4)cc3)cc2)CC1`, for which the growth inhibition in experiment [1] is 95% (active); in experiment [4] it was 100% (active). Also, the figures for the inhibition in experiment [2] and in experiment [3] were 17% and -1%, respectively. In addition, the outcome in experiment [5], in experiment [6], in experiment [7] and in experiment [8] was inactive.
